Experimental findings from PubChem BioAssay AID463173 (ICCB-Longwood Screening Facility, Harvard Medical School, 2010) are described below.

Each structure is given as a SMILES string. Screen size: about 52,000 compounds; about 1,700 (3.3%) were called active. Shown is part of a subset that was picked to be rich in actives. Unmarked numbers belong to inactive results. No stated cut-off is given here; in the data, active means survival mostly below about 52% (no sharp cut-off); inactive means mostly above about 56%.

For this assay, the system named is Wild type. The experiment in a line: growth inhibition of S. aureus wild type versus tarO mutant, primary screen, teichoic acid synthesis inhibitors, RN4220, OD600 (AID 463173). The conditions noted are these: S. aureus RN4220 wild type/DeltatarO growth, OD600, 18 h, stronger effect = lower value, screened at 18.75 µg/mL (by protocol).
Turning to `CC(C)(C)OC(=O)N1CCC(c2c(C(=O)NCCc3ccccc3)cnn2-c2ccc(F)cc2)CC1`, the survival was 78%.
The same measure for `Cc1ccccc1NS(=O)(=O)c1ccc2[nH]cc(C(=O)N3CCCCC3)c(=O)c2c1`: 68%; for `COc1cccc(C(=O)Nc2ccccc2-c2nc3ccccc3s2)c1`: 42%.
On to `Cc1cc(C)cc(N2CC(c3nc(-c4cccc(Cl)c4)no3)CC2=O)c1` (configuration not stated), for which the survival was 32%.
The same measure for `COc1ccccc1CNS(=O)(=O)c1ccc(-c2cc(C(F)(F)F)on2)s1`: 73%; for `CC(C)CCNC(=O)Nc1ccc2c(c1)N(C)C(=O)c1ccccc1S2`: 135%.
Under `CCCCN(CC)C(=O)CSc1nc2n[nH]c(C)c2c(=N)n1-c1cccc(Cl)c1` stands -1% (active).
The same measure for `Cc1ccc(Cn2c(CCNC(=O)C(C)C)nc3ccccc32)cc1`: 81%.
Take `CC(C)CCN(Cc1ccco1)C(=O)c1cc2c(Cl)nc3ccccc3c2s1`: the survival is 77%.
Under `COc1ccc(-c2cnc(C)o2)cc1S(=O)(=O)Nc1ccc(C)c(F)c1` stands 60%; under `Cc1c(C(=O)N2CCC(C)CC2)c(S(=O)(=O)Nc2cccc(C(F)(F)F)c2)c(C)n1C`, 78%.
Under `O=C(CSc1nc2ccccc2n1CC(=O)Nc1ccc(F)cc1F)Nc1ccc(F)cc1` stands 72%; under `N#Cc1c(-n2ncnc2-c2ccc(F)cc2)sc2c1CCCCC2`, -2% (active); under `Cc1ccc(N2C(=O)CSC23C(=O)N(CC(=O)Nc2ccc(C(C)C)cc2)c2ccccc23)cc1C` (configuration not stated), 80%.
Under `O=C1c2[nH]nc(-c3ccccc3O)c2C(c2ccccc2F)N1Cc1ccncc1` (configuration not stated) stands 93%; under `CCOc1ccc(NC(=O)CC2C(=O)N(c3cccc(C)c3)C(=O)N2Cc2cccs2)cc1` (configuration not stated), 85%.
`O=C(CCCCCn1c(=O)c2sccc2n(Cc2ccc(Cl)cc2)c1=O)NCc1ccc2c(c1)OCO2`: the survival was 86%.
Under `CC(C)(C)c1ccc(C(=O)N2CCCC(c3nc4c(nnn4Cc4cccc(F)c4)c(=O)[nH]3)C2)cc1` (configuration not stated) stands 17%; under `Cc1cc(-c2ccccc2)n2nc(-c3ccccc3)cc2n1`, -2% (active); under `CN(CC(=O)NCc1ccc(Cl)cc1)S(=O)(=O)c1ccc2c(c1)c(=O)n(C)c(=O)n2C`, 81%.
Under `CC(=O)c1cccc(NC(=O)c2ccc3c(c2)CCN3S(=O)(=O)c2ccccc2)c1` stands 71%.
The same measure for `COc1cccc(-c2nc(CSCC(=O)NCCc3ccc(Cl)cc3)c(C)o2)c1`: -1% (active); for `COc1ccccc1N1CCN(c2nc3ccc(C)cc3nc2-n2nc(C)cc2C)CC1`: 0% (active); for `COc1ccc(CNc2oc(COc3cccc(C)c3)nc2C#N)cc1`: 63%.
On to `CCOc1ccccc1NC(=O)N1CCc2c(sc3c2CCCC3)C1c1ccccc1` (configuration not stated), for which the survival was 75%.
Consider `CN(C)c1ncnc(Cl)c1N`, for which the survival was 101%.
With `CCOC(=O)CC(NC(=O)CCc1c(C)nc2cc(-c3ccccc3)nn2c1C)c1ccc(C)cc1` (configuration not stated), the survival was 128%.
In the case of `Cc1ccccc1C(=O)NCc1ccc2c(c1)CCN2C(=O)c1ccccc1`, the survival was 71%.
Under `CCC(C)NC(=O)C1CCN(C(=O)c2ccc(-n3ccc4ccccc43)s2)CC1` (configuration not stated) stands 55%; under `Cc1ccc(S(=O)(=O)NCC(c2ccc(N(C)C)cc2)N2CCc3ccccc32)cc1` (configuration not stated), -2% (active); under `CCOc1ccc(CNC(=O)C2CCN(Cc3cc4ccccc4n3Cc3ccccc3C)CC2)cc1`, 60%.
On to `CCOC(=O)c1cnc2c(ccc3ccccc32)c1Nc1ccc(Cl)cc1`, for which the survival is 30%.
For `Cc1cc(NNC(=O)c2ccccc2)nc(NNC(=O)c2ccccc2)n1`, the survival is 103%.
Under `COc1ccc(-c2nc(-c3ccccc3)c(-c3ccccc3)[nH]2)cc1Br` stands 81%.
`CCOc1ccccc1C(=O)Nc1cc(-c2nc3cccnc3s2)ccc1C`: the survival was 67%.
The same measure for `Cc1cccc(Cc2c(C)nc3nc(SCc4ccccc4C)nn3c2C)c1`: 87%.
Under `CCOC(=O)CSc1ncnc2sc3c(c12)CCC3` stands 100%.
The same measure for `Cc1cc(C)c(NC(=O)CN2c3ccccc3S(=O)(=O)c3ccccc32)c(C)c1`: 124%.
`Cc1nn(C(=O)COc2ccc(Cl)cc2)c(C)c1Sc1ccccc1`: the survival is 88%.
Under `COc1ccc(Cl)cc1NC(=O)c1cc2c(s1)-c1ccccc1OC2` stands 80%; under `Cc1ccc(S(=O)(=O)c2nc(-c3ccccc3)oc2N2CCCCCC2)cc1`, 6% (active).
`CCn1c(=NC(=O)c2ccc(S(=O)(=O)N3CCCCC3)cc2)sc2cccc(OC)c21`: the survival is 68%.
Turning to `COc1ccc(CCN2CC(C(=O)NCCc3ccc(C)cc3)CC2=O)cc1OC` (configuration not stated), the survival is 60%.
The same measure for `Cc1ccc(Cl)cc1N1CCN(C(=O)c2sc3nc4n(c(=O)c3c2C)CCC4)CC1`: 75%; for `COCCNC(=O)c1ccc2c(=O)n(CCOC)c(SCC(=O)c3c[nH]c4ccccc34)nc2c1`: -1% (active).
Consider `Cc1ccc(S(=O)(=O)Cc2nc(-c3ccc(C(=O)NCCCOC(C)C)cc3)oc2C)cc1`, for which the survival was 75%.
Under `COc1ccc(-n2c(-c3ccc(Cl)cc3)cc3c2CC(C)(C)CC3=O)c(OC)c1` stands 3% (active).
The same measure for `Cc1ccc2sc(N3CCN(C(=O)C4COc5ccccc5O4)CC3)nc2c1C` (configuration not stated): 148%.
`O=C(Cc1ccccc1)NC1CC(=O)N(c2ccccc2)C1` (configuration not stated): the survival was 76%.
Under `CCSc1nc(NC(C)=O)nn1C(C)=O` stands 103%; under `Cc1c(Cl)cccc1-c1ccc(/C=C(\C#N)c2nc3ccccc3[nH]2)o1`, 8% (active).
The same measure for `CCN(c1ccccc1)S(=O)(=O)c1cc(C(=O)Nc2ccc(Br)cc2)ccc1F`: 1% (active); for `Cc1ccc(Cn2ccnc2SCC(=O)Nc2nnc(C)s2)cc1`: 65%.
The same measure for `O=S(=O)(c1ccccc1)c1nc(-c2ccc(F)cc2)oc1NCc1ccccc1`: 84%.
`COc1cccc(NC(=O)c2ccc(CN3CCN(c4ccccc4)CC3)cc2)c1`: the survival is 122%.
In the case of `COc1ccc(C(=O)N2CCN(C(=O)COc3ccccc3)CC2)cc1OC`, the survival is 79%.
The same measure for `Cc1cc(C)n(-c2nc3ccccc3nc2Nc2cccc(C)c2C)n1`: 7% (active); for `Cc1ccc(S(=O)(=O)Nc2cc3c(cc2N2CCOCC2)n(C)c(=O)n3C)cc1`: 80%; for `COC(=O)CSc1nc(-c2ccc(F)cc2)cc(C(F)(F)F)n1`: 123%.
As to `Cc1ccc(S(=O)(=O)c2nc(-c3cccs3)oc2N2CCCCC2)cc1`, the survival is 50%.
The same measure for `COc1ccc(NC(=O)CCc2c(C)nc3c(-c4ccc(F)cc4)c(C)nn3c2C)c(OC)c1`: 78%; for `CCN(CC)c1ccc(NC(=O)CN2C(=O)c3cccnc3Oc3ccccc32)c(C)c1`: 135%; for `COc1ccc(Cl)cc1NC(=O)NCCc1c(C)nn(C)c1C`: -3% (active).
The same measure for `CCc1ccccc1NC(=O)N1CCN(C(=O)c2nsc3ccccc23)CC1`: -1% (active).
Under `CCN(C(=O)Cn1ncc2c(=O)oc3ccc(C)cc3c21)c1cc(OC)ccc1OC` stands 86%.
With `CCc1cccc(NC(=O)CSc2nc3ccccc3nc2N2CCCCC2)c1`, the survival was -13% (active).
The same measure for `CCN(CC)C(=O)Cn1c(=O)sc2ccccc21`: 105%.
Take `CC(C)S(=O)(=O)c1oc(-c2ccc(F)cc2)nc1S(=O)(=O)c1ccccc1`: the survival was 23%.
Under `CC1(C)N=C(SCc2ccc(Cl)cc2)c2ccccc2N1` stands 143%.
Regarding `Clc1ccc(CCNc2nc3ccccc3c3nc(-c4ccccc4)nn23)cc1`, the survival was 38%.
Under `COc1ccc(S(=O)(=O)N(CCc2ccccc2)CC(=O)NCc2ccc(C)cc2)cc1` stands 67%.
Take `CCCCNc1nc2c(-c3cccc(Br)c3)nnn2c2ccccc12`: the survival is 92%.
Under `CCOc1ccc(NC(=O)CSc2nnc(-c3ccc(C)cc3)c(-c3ccc(C)cc3)n2)cc1` stands 115%; under `Cc1cn(C)c(CC(=O)N2CCN(c3ccccc3F)CC2)c1C(=O)O`, 69%; under `Cc1cccc(Cn2c(Cc3ccccc3)nc3ccccc32)c1`, 29% (active).
For the molecule `Cc1ccccc1OCC(O)Cn1c(=N)n(CCN2CCCCC2)c2ccccc21` (configuration not stated), the survival is 76%.
With `COc1ccc(-c2nc(SCC(=O)NC(C)CCc3ccccc3)n[nH]2)cc1` (configuration not stated), the survival is -1% (active).
The same measure for `CCCSCCCNC(=O)c1cc2n(n1)CCCN(Cc1ccc(C)cc1)C2=O`: 113%; for `CCOc1ccc(NC(=O)Cn2cc(C(=O)C3CC3)c3ccccc32)cc1`: 78%; for `COc1cc(O)ccc1-c1nc2cc(C)ccn2c1Nc1ccccc1C`: 73%.
Under `CC(C)(C)C1CCc2c(sc(NC(=O)c3ccncc3)c2C(=O)Nc2ccccc2Cl)C1` (configuration not stated) stands 84%.
As for `Fc1cccc(-c2cc3nc4c(c(NCCCN5CCOCC5)n3n2)CCCC4)c1`, the survival was 103%.
With `CCc1cccc(C)c1NC(=O)CCS(=O)(=O)c1cc(Br)cc2c1N(C(=O)C1CC1)CC2`, the survival was 85%.
Turning to `Cc1cccc(C(=O)Nc2sc3c(c2C(=O)N2CCCCC2)CCC(C)C3)c1` (configuration not stated), the survival is -1% (active).
The same measure for `COc1cc2ccccc2cc1C(=O)Nc1ccc2oc(-c3ccc(F)cc3Cl)nc2c1`: 69%.
The same measure for `COc1cccc(NC(=O)c2cnc(SCC(=O)N3CCCc4ccccc43)n(C)c2=O)c1`: 54%.
Under `CCOCCc1nn2c(=O)cc(COC(=O)c3ccc(NC(=O)C(C)(C)C)cc3)nc2s1` stands 77%; under `Cc1cc(C)c2nc(N(Cc3cccnc3)C(=O)CCS(=O)(=O)c3ccccc3)sc2c1`, 59%.
`Fc1ccc(F)c(Nc2c3c(nc4ccc(Cl)cc24)CCC3)c1`: the survival was -1% (active).
Under `Cc1ccc(NCc2cc3cc4c(cc3n(CC(=O)Nc3ccc(C)cc3)c2=O)OCCO4)cc1` stands 0% (active).
Turning to `CN1CCc2c(sc(NC(=O)CSc3ccccc3)c2-c2nc3ccccc3s2)C1`, the survival is 80%.
On to `CCOC(=O)c1c(NC(=O)CN(CC)CC)sc2c1CCC/C2=N\O`, for which the survival was 112%.
